# A selection: hits, their analogues and other compounds. The true share with any hit is near 1.3%.
# S1P2 blocker – S1P2 (human) receptor antagonism; AID 736; hit rate 0.21% among 97,000; O95136; inhibition, % at 5 µM; cell-based S1P2 antagonist assay, inhibition at 5 uM; in the data active = inhibition above about 45%;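 also: CRE beta-lactamase reporter cells expressing human S1P2 stimulated with S1P; 0% = agonist at EC80 alone and 100% = agonist plus reference antagonist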
# GALR2 blocker – blocks the human galanin receptor 2 | O43603 | inhibition, % at 4 µM | AID 828 | GALR2-expressing cells, antagonist mode | hit rate 0.39% among 140,000; in the data active = inhibition above about 27%;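 also: cells stimulated with galanin 1-16 at roughly its EC80; 0% = agonist challenge control and 100% = basal control without agonist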
# Target sequence (O43603 whole entry, looked up): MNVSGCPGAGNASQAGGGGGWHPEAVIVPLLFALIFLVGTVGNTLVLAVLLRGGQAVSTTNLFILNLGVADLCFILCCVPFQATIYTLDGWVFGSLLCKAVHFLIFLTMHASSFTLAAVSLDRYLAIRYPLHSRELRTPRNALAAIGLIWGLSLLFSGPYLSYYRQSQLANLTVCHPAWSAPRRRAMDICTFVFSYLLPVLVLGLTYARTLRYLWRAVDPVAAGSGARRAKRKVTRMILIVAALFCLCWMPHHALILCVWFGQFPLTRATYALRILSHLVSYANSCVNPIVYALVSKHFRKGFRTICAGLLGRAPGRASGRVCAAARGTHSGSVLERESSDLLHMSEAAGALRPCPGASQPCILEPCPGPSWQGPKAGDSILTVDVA
# Candida biofilm – kills Candida albicans biofilms. C. albicans biofilm + clotrimazole, Alamar Blue. inhibition, % at 6 µM. hit rate 0.14% among 85,000. AID 834;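 active = inhibition above 20%; inactive = inhibition below 20%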;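 also: preformed 24 hr biofilms exposed to compound for 48 hr; 0% = biofilm without compound and 100% = blank killed by clotrimazole plus chlorhexidine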
# S1P2 ag – agonists of human S1P2 receptor | O95136 | S1P2-expressing cell line, agonist reporter read-out | hit rate 0.46% among 97,000 | activation, % at 4.5 µM; in the data active = activation above about 16%;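 also: 0% = vehicle low control and 100% = maximal reference agonist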
# Phagocytosis inh – macrophage phagocytosis inhibition. J774A.1 macrophage IgG-bead phagocytosis, imaging. inhibition, % at 5 µM. hit rate 0.07% among 110,000. AID 1029;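 active = inhibition above the mean of the plate negative controls plus 5 SD, cut at about 13% in these data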;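 also: phagocytic index as fraction of beads internalized from green versus red external bead signal; plate controls were DMSO negative control for no effect and cytochalasin-D positive control for full effect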
# GALR2 ag – GALR2 (human) receptor agonism. GALR2-expressing cells, agonist activation read-out. activation, % (concentration not given with the values). hit rate 0.48% among 140,000. AID 803; in the data active = activation above about 5%, passing the limit was not always enough;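 also: 0% = vehicle buffer wells and 100% = reference agonist at full effect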
# * marks the source's active call; other numbers are inactive results; . = no result given; [ ] = remark or other dose.
SMILES,S1P2 blocker,GALR2 blocker,Candida biofilm,S1P2 ag,Phagocytosis inh,GALR2 ag
CC(=O)c1cc(C)ccc1OC(=O)c1cccnc1,12.9,-8.8,-2.0,-2.5,-1.1,-2.3
COc1cc(C)c(S(=O)(=O)N2CCOCC2)cc1C,-2.5,-0.2,6.0,-3.8,.,-3.0
O=C1c2ccccc2NC(c2ccccc2)N1Cc1ccco1 (stereo not drawn),.,13.9,36.8*,.,-0.4,-1.4
c1ccc2c(c1)[nH]c1c(N3CCSCC3)ncnc12,48.4*,32.0*,6.5,-7.0,.,-1.2
COCCn1c(=NC(C)=O)sc2cc([N+](=O)[O-])ccc21,.,1.1,.,.,-2.9,6.2*
COc1ccc(-c2cc(C#N)nc(Oc3ccc(Cl)cc3)n2)cc1,.,-23.0,.,.,12.9,0.7
O=C(CN1C(=O)NC2(CCCCCC2)C1=O)c1ccc2c(c1)OCCO2,3.3,-2.0,-3.6,-6.2,0.4,-3.1
CCCCOC(=O)C(C#N)c1nc2ccccc2nc1N1CCOCC1 (stereo not drawn),-11.1,4.1,4.0,-3.2,-1.4,-1.6
Cc1ccc(NC(=O)Cc2nn(C)c(=O)c3ccccc23)cc1F,66.8*,21.3,7.5,-3.2,-1.9,-0.5
O=C(CSc1ccc2nnc(-c3cccs3)n2n1)N1CCOCC1,.,.,7.6,.,.,.
CCOC(=O)c1c(C)n(C)c2cc(-c3ccc(C)cc3)c(O)cc12,.,-9.3,.,.,-6.0,5.3*
Cc1ccc(CNC(=O)C2CCCN(S(=O)(=O)c3c(C)[nH]c(=O)[nH]c3=O)C2)cc1 (stereo not drawn),.,-6.5,.,.,1.3,-0.4
CCCCCCCCCCNC(=O)C(=O)Nc1ccccn1,-30.0,-29.9,6.2,-5.7,0.4,0.3
c1ccc2nc3c(nc2c1)[nH]c1ccccc13,.,10.2,4.9,.,0.1,-0.8
COc1cc2nc(SCc3ccc(C(F)(F)F)cc3)n(Cc3cccs3)c(=N)c2cc1OC,10.3,1.8,.,16.2*,-1.0,-1.5
O=C(CN1C(=O)NC2(CCc3ccccc32)C1=O)Nc1ccc(N2CCOCC2)cc1 (stereo not drawn),-16.3,-1.6,.,0.6,-0.8,-3.0
CS(=O)(=O)c1nc(-c2ccccc2)cc(C(F)(F)F)n1,.,53.7*,.,.,.,4.5
COc1ccc(COc2cc(-c3cccc(OC)c3)nc3ccc(NC(=O)c4ccc(C)cc4)cc23)cc1,.,13.2,.,.,.,-2.5
NS(=O)(=O)c1ccc(CCNc2ncnc3sccc23)cc1,26.5,3.4,3.5,-6.5,-1.4,-2.2
CC(=O)Nc1ccc(NC(=O)/C(Cl)=C/c2ccccc2)cc1,5.6,2.4,.,35.3*,1.5,-0.3
O=C(NCCN1CCN(c2ccccc2F)CC1)C1CC(=O)N(C2CCCC2)C1 (stereo not drawn),11.1,-12.8,-2.4,21.3*,.,-0.9
Cc1cc(C)n2nc(SCc3cc(=O)n4ccccc4n3)nc2n1,-49.0,-10.4,11.8,20.1*,.,-0.6
C=CCC(CC=C)(C(=O)O)c1ccccc1,16.6,9.4,1.9,-5.3,-1.6,-1.9
c1ccc(NCc2cccnc2)cc1,7.3,16.2,-1.4,-5.7,2.0,-2.4
CC1CCC2(CC1)NC(=S)N(c1ccccc1)N2 (stereo not drawn),-0.5,7.7,83.3*,-3.9,-0.5,-1.1
SMILES,S1P2 blocker,GALR2 blocker,Candida biofilm,S1P2 ag,Phagocytosis inh,GALR2 ag
Cc1cc(C)c(NC(=O)/C(=C/c2ccccc2)c2ccccc2)c(C)c1,.,-1.4,.,.,.,-1.6
FC(F)(F)c1cc(C(F)(F)F)c2ccc(N3CCN(c4ccc(Cl)cc4)CC3)nc2n1,-11.1,11.7,.,-0.8,.,-1.5
Clc1ccc(-c2ccc(/C=N/Nc3cc(N4CCOCC4)nc(N4CCOCC4)n3)o2)cc1,-69.1,-10.2,4.3,53.8*,.,29.6*
COc1ccc(NC2SC(=O)N(CC(=O)O)C2=O)cc1 (stereo not drawn),12.5,7.7,3.0,-1.0,0.6,-0.5
COc1ccc2cc3c(N)nn(C(=O)c4cccc([N+](=O)[O-])c4)c3nc2c1,.,-1.8,.,.,-11.9,8.0*
CCCc1nc(SCC(=O)NCc2ccc3c(c2)OCO3)c2c(=O)n(C)c(=O)n(C)c2n1,.,.,-1.3,.,.,.
O=C(c1ccc(F)cc1)C(CN1CCOCC1)c1ccccc1 (stereo not drawn),28.1,31.7*,9.4,-12.8,0.7,-1.2
CNc1c([N+](=O)[O-])ncn1C,-5.2,2.4,-1.9,-2.3,-1.2,-3.8
CC(=O)/C(=C/c1ccc(N(C)C)cc1)C(=O)c1ccccc1,.,9.8,.,.,25.8*[artifact],-0.4
N=c1c2c(-c3ccccc3)c(-c3ccccc3)n(Cc3ccco3)c2ncn1Cc1ccco1,.,-1.6,0.1,.,-1.5,5.2*
COC(=O)C1=C(C)N=C2SC(C)C(=O)N2C1c1cccs1 (stereo not drawn),-2.7,11.7,-0.6,-6.1,0.0,-2.1
CCCCCOc1ccc(CSC(=N)N)cc1[N+](=O)[O-],13.9,-15.9,.,2.1,-0.2,1.9
N=c1c(C(=O)NCC2CCCO2)cc2c(=O)n3ccccc3nc2n1Cc1cccnc1 (stereo not drawn),.,-1.3,7.6,.,-2.3,5.8*
O=C(CSc1nc2ccccc2s1)N1c2ccccc2Sc2ccc(Cl)cc21,0.4,1.4,.,-1.1,4.8,-1.6
CC(C)Cn1c(N)c(C(=O)COC(=O)c2ccc3ccccc3n2)c(=O)n(C)c1=O,-21.6,11.7,-1.6,21.8*,.,-1.7
N=c1c(C(=O)NCc2ccc(F)cc2)cc2c(=O)n3ccccc3nc2n1Cc1cccnc1,-27.2,-9.3,5.0,20.8*,1.9,6.2
CC(C)(C)OC(=O)N[C@@H](Cc1ccccc1)c1nnc(S(=O)(=O)Cc2ccccc2)o1,12.5,35.2*,.,-4.4,4.2,2.1
CCCCSc1c(C)c2cc3c(cc2[nH]c1=O)OCO3,18.2,0.9,4.8,-5.1,-0.6,-3.9
Cc1cc(/C=N/Nc2ccc([N+](=O)[O-])cn2)c(C)n1-c1ccccc1,10.4,4.1,25.3*,-3.0,-1.8,-2.1
CCOC(=O)c1sc2nc(C3CC3)cc(-c3ccc(F)cc3)c2c1N,-16.4,-6.9,.,37.6*,-1.4,-1.1
Cc1[nH]n(CCC#N)c(=O)c1CC(=O)N1CCN(c2ccccc2)CC1,-3.5,10.8,.,-7.6,-0.5,2.6
COc1ccc(C(=O)OCCNC(=O)c2c(Cl)nc3ccccn23)cc1,-28.2,-7.3,-4.8,21.5*,-0.8,-0.7
Cc1cc(NC(=O)c2ccc3c(c2)C(=O)N(C2CCCCC2)C3=O)no1,8.3,4.0,0.0,-3.0,-1.1,-2.1
N=c1c(C(=O)NCc2ccc(F)cc2)cc2c(=O)n3ccccc3nc2n1CCCN1CCOCC1,.,-16.8,0.2,.,0.0,9.7*
O=C(NCc1ccccc1)c1cccc(NS(=O)(=O)c2cccc3cccnc23)c1,.,1.4,.,.,-7.8,-1.6
COc1cc(OC)c(-c2nnc(-c3ccc(OC)c(OC)c3OC)o2)cc1OC,-11.9,-5.0,-6.0,16.2*,0.2,0.4
C#CCSc1nc(-c2ccccc2)cc(C(F)(F)F)c1C#N,-3.5,6.1,.,-1.7,-0.3,-0.8
CCCCN1C=C(C(=O)OC)C(c2ccccc2C(F)(F)F)C(C(=O)OC)=C1,-17.0,-9.8,-0.9,19.4*,0.9,0.5

# Compound activity: PubChem, several laboratories
